# Experimental data reported in publication PMC7826789 (International Journal of Molecular Sciences, 2021).
structure (smiles),measurement,setting,value
Cc1cnc(Nc2ccc(F)cc2Cl)nc1-c1c[nH]c(C(=O)N[C@H](CO)c2cccc(Cl)c2)c1 [Vertex 11e],Kinases covered,MAPK1,MAPK1
same,Kinases covered,MAPK3,MAPK3
O=C1Nc2ccc(I)cc2C1=Cc1cc(Br)c(O)c(Br)c1 [GW305074X],Kinases covered,MAPK3,MAPK3
CCOc1cc(N2CCC(O)CC2)ccc1Nc1ncc2c(n1)N(C)c1ccccc1C(=O)N2C [XMD8-92],Kinases covered,MAPK7,MAPK7
CCOc1cc(C(=O)N2CCC(N3CCN(C)CC3)CC2)ccc1Nc1ncc2c(n1)N(C1CCCC1)c1ccccc1C(=O)N2C [ERK5-IN-1],Kinases covered,MAPK7,MAPK7
CN(C)C/C=C/C(=O)Nc1ccc(C(=O)Nc2cccc(Nc3ncc(Cl)c(-c4c[nH]c5ccccc45)n3)c2)cc1 [THZ1],Kinases covered,MAPK8,MAPK8
FC1=CC(C3=NC2=CC(OC)=C(OC)C=C2C(N[C@H]4[C@H]([C@](C)(O)C)CNC4)=N3)=C(O)C=C1.Cl.Cl [CCT241533],Kinases covered,MARK3,MARK3
NS(=O)(=O)c1ccc(N/N=C2\C(=O)Nc3ccc(C(=O)NCCc4c[nH]cn4)cc32)cc1 [GW300660X],Kinases covered,MELK,MELK
CC(C)COC(=O)c1ccc2c(c1)/C(=C/Nc1ccc(S(N)(=O)=O)cc1)C(=O)N2 [GW416981X],Kinases covered,MELK,MELK
